# Only a sample is shown.
# aSyn 5UTR act: Activators via SNCA 5'UTR binding, MLPCN; 7.1% of 300,000 active; alpha-synuclein 5'UTR reporter, activators screen; activity score, % (tested at 7.5 µM), hits read low; in the data active means activity score below about -60%
# Numbers without * were called inactive.
SMILES,aSyn 5UTR act
Cc1nn(-c2ccc(Cl)nn2)c(=O)c2ccccc12,-89*
N#Cc1ccc(C(=O)NC2=NCCS2)cc1,-141*
COc1ccc2nc(SCC(=O)NC3CC3)c(C#N)cc2c1,-68*
COc1ccc(-c2cc(C(=O)N3CCCC3)no2)cc1OC,-123*
Cc1cccc(OCC(=O)NC(C)C(=O)N/N=C/c2c(OCc3ccccc3)ccc3ccccc23)c1 (configuration not stated),-138*
Fc1ccc(-c2nnc(CSc3nnc4ccccn34)o2)cc1,-116*
C=CCn1cc(/C=N/Nc2nc3ccccc3[nH]2)c2ccccc21,-195*
CCOC(=O)c1ccc(Nc2nc(C)cc(C)n2)cc1,-104*
O=C(N/N=C/C=C\c1ccco1)c1ccccn1,-145*
CCS(=O)(=O)c1ccc2oc(Nc3ccccc3C)nc2c1,-122*
COc1ccc(-c2nc(-c3cccnc3)no2)cc1OC,-132*
COc1cc(/C=N/NC(=O)c2ccoc2C)ccc1O,-67*
CCc1ccc(NC(=O)c2nc(S(=O)(=O)Cc3ccccc3)ncc2Cl)cc1,91
O=C(c1ccc(S(=O)(=O)c2cccc(Cl)c2)c([N+](=O)[O-])c1)N1CCN(c2ccccn2)CC1,-62*
CC1(C)CCC(=O)N2CC[C@H]3C[C@H](OC(=O)Nc4ccccc4)C[C@@H]1[C@H]32,-116*
CCOc1ccc(N2Cc3ncccc3C2=O)cc1,-103*
CSCCNC(=O)c1ccc2nc(C3CCCCC3)oc2c1,-67*
O=C(Nc1ccc2c(c1)Cc1ccccc1-2)c1ccc(Br)o1,-94*
Cc1ccc2c3c(cccc13)-c1ccccc1C2=O,-111*
O=c1[nH]c2ccccc2n1CCCSc1cnc2ccccc2n1,-64*
Cc1ccc(NC(=S)N=Nc2c(O)n(C)c3ccc(S(=O)(=O)N4CCOCC4)cc23)cc1,75
CCc1cc2c(SCC(=O)c3ccccc3)ncnc2s1,-122*
Cc1ccccc1-n1c(C)cc(/C=C(\C#N)C(=O)NCC2CCCO2)c1C (configuration not stated),-94*
O=C(Nc1ccc2c(c1)OCO2)c1ccc2nc[nH]c2c1,-112*
COc1ccc(O)c(C(=O)CC(=O)c2ccccc2C)c1,-100*
SMILES,aSyn 5UTR act
CC(=O)c1cccc(OCc2cc(C(=O)N3CCSCC3)no2)c1,-152*
Cc1ccc(C(=O)NC(=S)Nc2ccc3c(c2)OCCO3)c(C)c1,-137*
COC(=O)C1C(=O)c2c([nH]c(C(=O)OC3CCCCCC3)c2C)CC1C (configuration not stated),-115*
CCc1ccn2cc(-c3ccc4c(c3)OCO4)nc2c1,107
CCC(=O)c1ccc(N2CCCCCC2)c(F)c1,-133*
N#Cc1c(NC(=O)c2ccccc2)sc2c1CCC2,-288*
O=C(NC1CCCC1)c1ccc([N+](=O)[O-])s1,-153*
COc1ccc(-c2ccc(CO)o2)cc1N,-82*
CC(=O)c1cccc(NC(=S)NC(=O)c2cccc(Cl)c2)c1,-160*
N#CC(C(=O)C12CC3CC(CC(C3)C1)C2)c1nc2ccccc2[nH]1 (configuration not stated),-74*
O=C(c1ccc(COc2ccc3c(c2)CCC3)o1)N1CCN(c2ccccc2)CC1,-73*
C/C=C(\C)c1nnc(NC(=O)c2ccco2)s1,-78*
CCCCOc1ccc(NC(=O)c2cnc(C)cn2)cc1,-113*
Cn1c(-c2ccc(C=O)s2)nc2ccccc21,-123*
CCCCNC(=S)NNC(=O)c1csc(C)c1,-63*
Oc1c(CN2CCc3ccccc3C2)cc(Cl)c2cccnc12,91
COCc1cc(C)nc2sc(C(=O)Nc3nccs3)c(N)c12,-121*
COc1cccc2[nH]c(=O)c(-c3ccccc3)cc12,-136*
CC1=NN(C(N)=S)C(=O)C1N=Nc1cccc([N+](=O)[O-])c1 (configuration not stated),-121*
COC(=O)c1ccc(/C=C/c2nc3ccccc3c(=O)[nH]2)cc1,-136*
CCC1CCCCN1CC(O)Cn1c2ccccc2n2c(=O)cc(C)c(C#N)c12 (configuration not stated),-64*
N/C(=N\OC(=O)c1ccc([N+](=O)[O-])cc1)c1cccnc1,-92*
Cc1cc(C)nc(Nc2ccc(N3CCCC3)cc2)n1,-65*
Cc1ccc(C)c(NC(=O)CSc2nccn2Cc2ccco2)c1,-78*
Cc1cccc(-n2ncc3c(N)ncnc32)c1,-74*
SMILES,aSyn 5UTR act
CC(N=c1ccccn1C(=O)Nc1ccc(Cl)cc1)c1ccco1 (configuration not stated),-121*
CCOc1cc(/C=N/Nc2cccc(C(=O)O)c2)ccc1OC(=O)c1ccccc1,98
C[C@H]1Oc2ccccc2C(=O)C1C(=O)c1ccccc1 (some centres not stated),-100*
Cc1occc1C(=O)Nc1ccc(Br)cc1F,-165*
CC(C)=CC(=O)Nc1nnc(-c2ccccc2)s1,-187*
O=C(Nc1ccc(CN2CCCCC2)cc1)c1ccc(Br)o1,-76*
Oc1c(N=NC(=S)Nc2ccccc2F)c2ccccc2n1Cc1ccccc1,72
Cc1nc(NC(=O)CCl)sc1C(=O)N(C)C,-70*
Cc1nc2cc(-c3ccccc3)ccc2o1,-67*
CCOC(=O)c1ccc(Nc2ncnc3nc[nH]c23)cc1,-73*
COc1ccccc1N1CCN(C(=O)c2ccc3[nH]c(C)c(C)c3c2)CC1,72
Cc1cccc(N/N=C(\C(N)=O)C2=NC(C)(C)Cc3ccccc32)c1,59
N#Cc1ccc(-c2csc(NC3=NCCCCC3)n2)cc1,-73*
O=S(=O)(/N=C(/Nc1ccccc1)c1ccccc1O)c1ccccc1,-79*
CC(C)(C)c1ccc(OCc2ccc(C(=O)NCc3cccnc3)o2)cc1,-133*
Cc1ccc(C(=O)OCC(=O)NCc2cccs2)c(C)c1,-75*
O=C(Cc1ccccc1[N+](=O)[O-])N1CCc2ccccc2C1,-103*
COc1ccc(/C=C/C(=O)NC2=NCCS2)cc1OC,-148*
CCCCCN=C(N)N/N=C/c1c[nH]c2ccc(OC)cc12,108
CC(=O)c1ccc(NC(=O)c2cccs2)cc1,-88*
CCC(=O)Nc1ccc(-c2csc(C)n2)cc1,-81*
Cc1ccc2nc(-c3ccc(SCC(=O)N4CCc5ccccc54)nc3)[nH]c2c1,-388*
Cc1csc(NC(=O)c2ccc(N3CCCC3=O)cc2)n1,101
COc1ccc2cc(C(=O)/C=C/c3cc(OC)c(O)c(OC)c3)ccc2c1,-71*
COC(=O)Cc1[nH]n(-c2nc3ccccc3s2)c(=O)c1C(C)=Nc1ccc(C)cc1,98
SMILES,aSyn 5UTR act
O=C(NCCC1=CCCCC1)C1CCC(CNc2nc(=S)[nH]c3ccccc23)CC1 (configuration not stated),99
COc1ccccc1-c1cnn2c(NCCc3ccccc3)cc(C)nc12,-112*
O=C(c1cc2cc3ccc(Cl)cc3nc2o1)N1CCCCCC1,-95*
CCOC(=O)C1CCCN(C(=O)CC(C)c2ccccc2)C1 (configuration not stated),-115*
COc1ccccc1NS(=O)(=O)c1cccc(-n2c(O)c(C=Nc3ccccc3C(=O)O)c3ccccc3c2=O)c1,-66*
CCC(=O)Nc1cc(-c2cc3ccccc3oc2=O)ccc1OC,-98*
COCCn1c(C)cc(/C=C2/NC(=O)N(c3cccc(Cl)c3)C2=O)c1C,-133*
CN(Cc1nc(-c2cccc(Cl)c2)no1)C1CCOCC1,-121*
Nc1c(-c2ccccc2)cnn1-c1cccc([N+](=O)[O-])c1,-92*
COc1ccc(OCCSc2nc(N)cc(N)n2)cc1,-103*
CSc1nsc(SCC(=O)Nc2nc3ccc(C)cc3s2)n1,-84*
Cc1cc(C(=O)Nc2ccc(N3CCCC3)c(Cl)c2)ccc1[N+](=O)[O-],-62*
CCN(CC)S(=O)(=O)c1ccc(N/N=C/c2ccc(O)cc2O)nc1,90
COc1ccc(Cn2c(C3CC3)nc3ccc(NC(C)=O)cc3c2=O)cc1,-121*
CCOC(=O)c1c(C)nc(-c2ccccc2)nc1N,-120*
O=C(NC1=NCCS1)c1ccc(Br)s1,-171*
O=C(COC(=O)c1ccccc1[N+](=O)[O-])c1ccc(C2CCCCC2)cc1,-76*

# Screening data as filed in PubChem.
